The panel holds about 83,000 compounds, 20% with a hit somewhere; the sample as a whole holds those more often.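 Cells were grown in 96-well plates and exposed to the test compound at a single concentration for 48 hours; results are reported as percent growth, with values below 10 considered active.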 Unmarked numbers belong to inactive results. Active and inactive are the calls of the source.

The experiment deals with MDA-MB-468 breast. The experiment is described as follows: NCI-60 one-dose screen, 48 h (100 = growth as untreated, 0 = no growth, -100 = all killed). The note with it: 10 µM unless noted.
On to `CC(=O)Nc1ccc2nc3ccc(NC(C)=O)cc3[n+](-c3ccccc3)c2c1`, for which the growth is 104%.

Turning to `CC1(C)CN(c2cnc(C(=O)Nc3cc(F)cc4cccnc34)cn2)CCN1`, the growth was 17.8%.

On to `C#Cc1cccc(Nc2ncnc3cc4c(cc23)OCCOCCOCCO4)c1`, for which the growth is -26.7% (active).

With `CCCCCCCCCCCCCCCC1=NCC[N+]1(CCO)CCO`, the growth is 55.2%.

For `CC(C1=C(CN(C(=O)Cc2cn(-c3ccccc3)nc2-c2ccc(Cl)cc2)C(C)C)Cc2ccccc21)c1ccccn1` (centres undefined), the growth was 43.8%.

With `CC(C)NC(=O)N/C=C(\C#N)C(N)=O`, the growth was 93.6%.

Take `Cc1ccc(N(CC(=O)Nc2ccc(S(=O)(=O)NC3CCN(C)CC3)cc2)S(=O)(=O)c2ccc(Cl)cc2)cc1`: the growth is 50.3%.

Regarding `CC(=O)Nc1ccc(OC(=O)c2ccccc2O)cc1`, the growth was 117%.

Turning to `COc1ccc(-c2cc(C(=O)N3N=C(c4ccc(N)cc4)CC3c3ccc(Cl)cc3)c3ccccc3n2)cc1` (centres undefined), the growth is 18.4%.

As for `Cc1ncc(-c2ccoc2)c(NC2CCCCCC2)n1`, the growth was 105%.

As to `Cc1ccc(C(=O)Nc2ccc(CN3CCN(C)CC3)c(C(F)(F)F)c2)cc1C#Cc1cnc(N)c2ccc(F)cc12`, the growth is -79.2% (active).

`O=C(Nc1ccc(-n2ccc3c(NC(=O)c4ccccc4)nccc32)cc1)c1ccc(Cl)c(C(F)(F)F)c1`: the growth was -9.71% (active).

Turning to `O=C(CSc1ccc2nnc(-c3cccc(F)c3)n2n1)Nc1ccc2c(c1)OCO2`, the growth was 23%.

In the case of `Cc1cc(N2CCN(C)CC2)nc(N(CCNc2ccnc3cc(Cl)ccc23)Cc2ccco2)n1`, the growth was 37.5%.

Consider `Cc1nc2sc(C(=O)Nc3ccccc3)c(N)c2cc1C(=O)/C=C/c1ccccc1`, for which the growth is 2.08% (active).

Regarding `O=C(CI)Nc1ccc(O)c2ccccc12`, the growth is -71.7% (active).

In the case of `COC(=O)c1nc(-c2ccccc2)oc1S(=O)(=O)N1CCCC(C)C1` (centres undefined), the growth is 29.2%.

As for `COc1ccc2c(c1)C(=O)/C(=C/c1ccc(O)cc1)O2`, the growth was -28.5% (active).

For the compound `Cc1cc2nc(C(Cl)Cl)nc(-c3ccc(S(=O)(=O)N(C)C)cc3)n2n1`, the growth is -20.2% (active).

`Cc1ccc(S(=O)(=O)NC(CCC(=O)Nc2ccccc2)C(=O)Nc2ccccc2)cc1` (centres undefined): the growth is -20.6% (active).

On to `C/C(=N\N1CC(=O)NC1=O)c1ccc([N+](=O)[O-])o1`, for which the growth is 95.7%.

In the case of `COc1ccc(-c2nc(-c3nc4cc(Cl)c(Cl)cc4[nH]3)c3ccccn23)cc1`, the growth is 66.6%.

With `CN(C)Cc1ccc(NC(=O)c2cncc(C#Cc3cnc(N)c4ncccc34)c2)cc1C(F)(F)F`, the growth was 84%.

In the case of `CCN1CCN(/C(=N\c2sc(-c3ccccc3)nc2-c2ccccc2)c2ccccc2)CC1`, the growth is 75.3%.
